Test results as given in PubChem BioAssay (Tox21).
Inconclusive results are not listed. Where a call stands in place of a potency, no number is given. The source made the active and inactive calls. Calls come from the whole dose curve; as a rule, active = well fitted activation curve with a large enough effect in the repeat runs; inconclusive = weak or mixed curves; inactive = flat fitted curve, though single readings scatter.

Assay: A CellTox Green Cytotoxicity Assay to monitor cytotoxicity in HepG2 cells - 0 hour (AID 1224882); note: nearly all actives have a fitted effect of over 35% in size
Conditions: CellTox Green fluorescence; series mostly up to 76.8 µM
Procedure, shortened: (§1)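 Measurements at 0, 8, 16, 24, 32 and 40 h of treatment captured CellTox Green fluorescence in HepG2 cells that had been co-plated with reagent and preincubated 5 h at 37 C/5% CO2.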

SMILES	Potency
CNC(=O)O/N=C(\C)C(C)S(C)(=O)=O (centres undefined)	inactive
N#Cc1c[nH]cc1-c1cccc2c1OC(F)(F)O2	inactive
c1ccc(N=NNc2ccccc2)cc1	inactive
O.O.O.O=C([O-])[C@H]([O-])[C@@H]([O-])C(=O)[O-].O=C([O-])[C@H]([O-])[C@@H]([O-])C(=O)[O-].[K+].[K+].[Sb+3].[Sb+3]	inactive
Nc1ccc(N=Nc2ccccc2)cc1	inactive
COP(=S)(OC)Oc1nc(Cl)c(Cl)cc1Cl	inactive
CC(=O)[O][Sn]([c]1ccccc1)([c]1ccccc1)[c]1ccccc1	inactive
[O]=[Cr](=[O])([OH])[O][Cr](=[O])(=[O])[OH]	inactive
N#CC(C#N)=NNc1cccc(Cl)c1	inactive
CC(C)C(Nc1ccc(C(F)(F)F)cc1Cl)C(=O)OC(C#N)c1cccc(Oc2ccccc2)c1 (centres undefined)	inactive
[Cl-].[Cl-].[Sn+2]	inactive
COP(=O)(OC)O/C(=C\Cl)c1cc(Cl)c(Cl)cc1Cl	inactive
O=S1OCC2C(CO1)C1(Cl)C(Cl)=C(Cl)C2(Cl)C1(Cl)Cl (centres undefined)	inactive
CC(C)(C)c1ccc(OP(=O)(Oc2ccccc2)Oc2ccccc2)cc1	inactive
CC[C@]1(O)CC[C@H]2[C@@H]3CCC4=CCCC[C@@H]4[C@H]3CC[C@@]21C	inactive
O=C1C(Cl)=C(Cl)C(=O)C(Cl)=C1Cl	inactive
CO/N=C(\C(=O)OC)c1ccccc1CO/N=C(\C)c1cccc(C(F)(F)F)c1	inactive
CC(C)N(C(=O)SC/C(Cl)=C/Cl)C(C)C	inactive
c1ccc2c(c1)cc1ccc3cccc4ccc2c1c34	inactive

Assay: A CellTox Green Cytotoxicity Assay to monitor cytotoxicity in HepG2 cells - 32 hour (AID 1224883); note: nearly all actives have a fitted effect of over 50% in size; note: potency is the fitted concentration of half-maximal effect
Conditions: CellTox Green fluorescence; series mostly up to 76.8 µM
Procedure, shortened: as §1

SMILES	Potency	cytotoxicity increase
O=[N+]([O-])c1cc(C(F)(F)F)c(Cl)c([N+](=O)[O-])c1Nc1ncc(C(F)(F)F)cc1Cl	4900 nM (active)	–
CC#C[C@]1(O)CC[C@H]2[C@@H]3C[C@H](C)C4=CC(=O)CC[C@]4(C)[C@H]3CC[C@@]21C	inactive	–
O=P(Cl)(Cl)Cl	inactive	–
O=Cc1ccccc1	inactive	–
COc1nc(C)nc(NC(=O)NS(=O)(=O)c2ccccc2Cl)n1	inactive	–
CCC[CH2][Sn]([CH2]CCC)([CH2]CCC)[O][Sn]([CH2]CCC)([CH2]CCC)[CH2]CCC	537 nM (active)	–
C#CCO	inactive	–
ClCBr	inactive	–
CCCCCON=O	inactive	–
OCC(Br)CBr (centres undefined)	inactive	–
CO/N=C(/C1=NOCCO1)c1ccccc1Oc1ncnc(Oc2ccccc2Cl)c1F	inactive	–
CCCN	inactive	–
CSSC	inactive	–
C=CCBr	inactive	–
CC(C)=CCN1CC[C@@]2(C)c3cc(O)ccc3C[C@@H]1[C@@H]2C	inactive	–
ClC(Cl)C(Cl)(Cl)Cl	inactive	–
Clc1c(Cl)c(Cl)c(Cl)c(Cl)c1Cl	–	-1.01% [at 6.97 µM] (inactive)
CCNS(=O)(=O)C(F)(F)C(F)(F)C(F)(F)C(F)(F)C(F)(F)C(F)(F)C(F)(F)C(F)(F)F	inactive	–
CSC1=N[C@@](C)(c2ccccc2)C(=O)N1Nc1ccccc1	inactive	–
CCn1cc[n+](C)c1 (tested in a mixture with another compound)	inactive	–
